Screens deposited in PubChem by The Scripps Research Institute Molecular Screening Center.
OPRM1-OPRD1 ag: OPRM1-OPRD1 heterodimerization agonism; P35372+P41143; cells, luminescence; activation, % at 9.3 µM; 340,000 tested, 0.3% active; AID 504326
HTR5A ag: activates human HTR5A in OPRM1-OPRD1 agonist counter-screen | P47898 | HTR5A agonist assay, luminescence, cell-based | activation, % at 9.3 µM | 340,000 tested, 0.61% active | AID 504692; in the data active = activation mostly above about 9.5%, no sharp cut-off; inactive = mostly below about 7.6%
Target sequence (P47898 whole entry, looked up): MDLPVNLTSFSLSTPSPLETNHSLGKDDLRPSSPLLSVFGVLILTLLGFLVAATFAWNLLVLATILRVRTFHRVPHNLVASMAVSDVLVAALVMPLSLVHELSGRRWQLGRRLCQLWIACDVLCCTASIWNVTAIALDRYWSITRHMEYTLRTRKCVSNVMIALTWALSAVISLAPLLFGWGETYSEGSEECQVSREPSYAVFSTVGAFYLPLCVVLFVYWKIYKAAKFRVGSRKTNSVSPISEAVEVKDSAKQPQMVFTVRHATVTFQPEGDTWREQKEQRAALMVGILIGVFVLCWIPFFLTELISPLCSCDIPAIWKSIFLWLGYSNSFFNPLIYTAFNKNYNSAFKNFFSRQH
HTR5A inv ctr: counter-screen for OPRM1-OPRD1 inverse agonists: human HTR5A inverse agonism; inhibition, % at 9.3 µM; HTR5A cell line, luminescence; P47898; 340,000 tested, 0.083% active; in the data active = inhibition mostly above about 23%, no sharp cut-off; inactive = mostly below about 18%
MOR-DOR inv ag: inverse agonists of human mu-delta opioid receptor heterodimerization | P35372+P41143 | cell-based MOR-DOR heterodimer luminescence, inverse agonism | inhibition, % at 9.3 µM | 340,000 tested, 0.21% active | AID 504357; in the data active = inhibition above about 22%, passing the limit was not always enough
OPRM1-D1 ag cf: confirmation of human OPRM1-OPRD1 heterodimerization agonists; shares compounds with OPRM1-OPRD1 ag; cells, MOR-DOR heterodimerization, luminescence complementation; activation, % at 9.3 µM; 830 tested, 45% active; AID 504904
HTR5A ag counter: counter-screen for OPRM1-OPRD1 agonists: human HTR5A agonism; HTR5A agonist counterscreen, cell luminescence; shares compounds with OPRM1-OPRD1 ag; AID 504905; activation, % at 9.3 µM; 830 tested, 8% active; in the data active = activation above about 17%
Hits are given with their value; . = inactive; / = no result shown; ! = a repeat was not active. The list is not random: actives were taken first. Their share in the collection is about 1.1%. Cut-off read from the data, not from the text of the source, unless noted: active = activation above about 18%; inactive = the rest.

SMILES	OPRM1-OPRD1 ag	HTR5A ag	HTR5A inv ctr	MOR-DOR inv ag	others
CN1C[C@H](CNC(=O)OCc2ccccc2)C[C@@H]2c3cccc4c3c(cn4C)C[C@H]21	.	.	.	.
NC(=Nc1ccccc1)NN=Cc1c[nH]c2ccccc12	.	13	.	.
C=CCN1CC[C@@]2(C)c3cc(O)ccc3CC1[C@@H]2C	.	.	.	.
CC(=O)OC1C2CCCC1C(N1CCCC1)CC2 (stereo not drawn)	.	13!	.	.
CCCNC(=O)N1[C@H]2CC[C@@H]1C(C(=O)OC)=C(c1cccc(C#N)c1)C2	.	13	.	.
COc1ccccc1NP1(=O)OCC(C)([N+](=O)[O-])CO1 (stereo not drawn)	.	.	.	.
c1ccc2c(CCNC3=NCCC3)c[nH]c2c1	.	11	.	.
C/C=C1\NC(=O)[C@@H](NC(=O)[C@H](CCc2ccc(O)cc2)NC(=O)[C@H](C)NC(=O)[C@H](O)CO)[C@@H](C)OC(=O)[C@H](C(C)C)NC(=O)[C@H](Cc2ccc(O)cc2)N(C)C(=O)[C@H](Cc2ccccc2)N2C(=O)C(CC[C@H]2O)NC1=O (stereo partly drawn)	.	.	.	.
COc1ccc2c(c1)NP(=S)(c1ccccc1)N2C (stereo not drawn)	19	.	.	.	OPRM1-D1 ag cf=.;HTR5A ag counter=.
CC1(C)CN=C(Nc2ccccc2C(F)(F)F)S1	.	11	.	.
CCN(CC)c1ccc(/C=N/c2sc3c(c2C#N)C2CCN3CC2)c(O)c1	.	.	.	42
C[C@]12CC[C@H](O)C[C@H]1CC[C@@H]1[C@@H]2CC[C@]2(C)[C@@H](C3=CC(=O)OC3)CC[C@]12O	71	37	.	.
CCN(CC)C(=O)N[C@H]1C[C@@H]2c3cccc4[nH]cc(c34)C[C@H]2N(C)C1	.	.	.	.
CCN(C(=O)COC(=O)c1cn(C)c2ccccc12)c1ccc(F)cc1	.	.	.	.
C[C@]12CC[C@H]3C(CCC4(O)CC(O)CC[C@]34C=O)C1=CC[C@H]2c1ccc(=O)oc1 (stereo partly drawn)	67	23	.	.	OPRM1-D1 ag cf=33;HTR5A ag counter=23
CC1CN(c2ccc([N+](=O)[O-])c3cccnc23)CC(C)N1 (stereo not drawn)	.	.	.	.
CNc1cc(Cl)c2nonc2c1[N+](=O)[O-]	.	.	.	33
CC(C)=CCN1CC[C@@]2(C)c3cc(O)ccc3C[C@@H]1C2C (stereo partly drawn)	37	.	.	.	OPRM1-D1 ag cf=.;HTR5A ag counter=.
CC(C)C[C@H]1C(=O)N2CCC[C@H]2[C@]2(O)O[C@](NC(=O)[C@@H]3C=C4c5cccc6[nH]cc(c56)C[C@H]4N(C)C3)(C(C)C)C(=O)N12	.	.	.	.
CC1[C@H]2Cc3ccc(O)cc3[C@]1(C)CCN2C (stereo partly drawn)	44	.	.	.	OPRM1-D1 ag cf=42;HTR5A ag counter=.
COc1ccc(Cl)cc1C(=O)C1CCCN(Cc2cnc(C)s2)C1 (stereo not drawn)	.	.	.	.
CC1(C)C[C@H]2C=C(C=O)[C@]3(C=O)C[C@]3(C)[C@H]2C1	.	42	.	.
CC12CCC(O)CC1CCC1C2CCC2(C)C(C3=CC(=O)OC3)C(O)CC12O (stereo not drawn)	69	33	.	.
CC12CC[C@H]3[C@@H](CCC4(O)C[C@H](O)CCC34/C=N/NC(=O)Cc3ccccc3)C1(O)CCC2C1=CC(=O)OC1 (stereo partly drawn)	.	.	.	.
CC(=O)c1ccc2c(c1)C1C(Cl)C(Sc3ccccc3[N+](=O)[O-])CC1C(c1ccccc1[N+](=O)[O-])N2 (stereo not drawn)	.	11	.	.
SMILES	OPRM1-OPRD1 ag	HTR5A ag	HTR5A inv ctr	MOR-DOR inv ag	others
C=C1C(=O)OC2CC(C)C3C=CC(=O)C3(C)C(O)C12 (stereo not drawn)	.	.	.	.
COC(=O)C1=C(c2ccccc2)C[C@@H]2CC[C@H]1N2C(=O)N1CCOCC1	.	.	.	.
[Cl][Pt+2][Cl].[NH-]C1CCCCC1[NH-] (stereo not drawn)	.	.	.	.
CCCOP(=O)(OCCC)C(NC(=O)c1ccccc1)=C(Cl)Cl	.	.	.	.
Cc1cc(O)c2c3c(c(=O)oc2c1)CCC(C)C3 (stereo not drawn)	.	.	.	.
C[C@@H]1O[C@@H](O[C@H]2C[C@@H](O)[C@]3(CO)[C@@H]4C(CC[C@]3(O)C2)[C@@]2(O)CC[C@H](C3COC(=O)C3)[C@@]2(C)C[C@H]4O)[C@H](O)[C@H](O)[C@H]1O (stereo partly drawn)	73	.	.	.	OPRM1-D1 ag cf=.;HTR5A ag counter=.
C=C1C(=O)O[C@@H]2C[C@@H](C)[C@@H]3C=CC(=O)[C@@]3(C)[C@@H](OC(=O)CC(=O)O[C@H]3[C@@H]4C(=C)C(=O)O[C@@H]4C[C@@H](C)[C@@H]4C=CC(=O)[C@]43C)[C@H]12	.	.	.	46
COc1ccc(C(CNC(=O)Cc2ccc(Cl)c(Cl)c2)N(C)C)cc1 (stereo not drawn)	121	.	.	.	OPRM1-D1 ag cf=.;HTR5A ag counter=.
COC(=O)C1=C(c2ccc(Cl)c(C(F)(F)F)c2)C[C@@H]2CC[C@H]1N2C(=O)NCCOc1ccccc1	.	.	.	.
CCn1nc(-c2ccccc2)nc2c(=O)n(C)c(=O)nc1-2	24	.	.	.
OCCNCCc1c[nH]c2ccc(OCc3ccccc3)cc12	.	.	.	.
Cc1cc(NC(=O)COC(=O)c2c(C)nn(Cc3ccccc3)c2C)no1	.	12	.	.
CCOP(=O)(OCC)C(C)(C)NC(=O)C(Cl)(Cl)Cl	.	.	.	.
CSc1nc(C)c(Br)c(N2CC2)n1	.	.	.	.
CC(=O)O[C@H]1[C@H]2O[C@]23[C@@H]2CC[C@]4(O)C[C@@H](O)CC[C@]4(C)C2CC[C@]3(C)[C@H]1c1ccc(=O)oc1 (stereo partly drawn)	75	33	.	.	OPRM1-D1 ag cf=301;HTR5A ag counter=.
FC(F)(F)c1ccccc1NC1=NCCCS1	.	.	.	.
CC(C)=CCN1CC[C@@]2(C)c3cc(O)ccc3CC1C2C (stereo partly drawn)	.	.	.	.
O=c1c2ccccc2nc(/C=C/c2ccccc2F)n1-c1ccccc1O	29	.	.	.
CC(C)n1cc(C(=O)N(CC(=O)NC(C)(C)C)Cc2ccccc2)cn1	.	.	.	.
CCCCN1C(=O)NC(=O)/C(=C/c2cnc(SC)nc2)C1=O	.	.	.	.
CCS(=O)(=O)N1CCCC(C(=O)N2CCC3(CC2)OCCO3)C1 (stereo not drawn)	.	.	.	.
C=CCN1C[C@@H](C)N(C(c2ccc(C(=O)N(CC)CC)cc2)c2cccc(OC)c2)C[C@@H]1C (stereo partly drawn)	/	.	.	/	HTR5A ag counter=.
COC(=O)C1=C(c2cc3ccccc3s2)C[C@@H]2CC[C@H]1N2C(=O)N1CCC(O)CC1	.	.	.	.
O=C1C(=O)c2ccccc2-c2ccccc21	40	.	.	.	OPRM1-D1 ag cf=.;HTR5A ag counter=.
